From PubChem
MEKK2 WT-MEK5: modulators of MEK5 binding to wildtype MEKK2, primary screen, biochemical, multiplex bead flow cytometry, Alexa488-MEK5; Mitogen-activated protein kinase kinase kinase 2 (Homo sapiens), Q9Y2U5; Alexa488-MEK5 binding to MEKK2 WT; actives lie on both sides; binding response (% of control), % at 10 µM; 290,000 tested, 1.1% active; AID 1531, 2009; in the data active means binding response below about 67% or above about 130%
ABCB6 inh MLPCN: ABCB6 transporter inhibitors, primary screen, K562-ABCB6 cells, flow cytometry, MLPCN library; ATP-binding cassette sub-family B member 6 (Homo sapiens), Q9NP58; K562-ABCB6 porphyrin accumulation, 1 h; stronger effect = lower value; fluorescence ratio to DMSO, % at 10 µM; 360,000 tested, 0.19% active; AID 602162, 2011;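 active means fluorescence ratio to DMSO below 75%, the collection mean minus 3 SD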;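 further: signal is porphyrin accumulated inside mitochondria; 100% equals median channel fluorescence of DMSO control wells; lower ratio means ABCB6 inhibition with less porphyrin fluorescence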
Target sequence (Q9NP58 whole entry, looked up): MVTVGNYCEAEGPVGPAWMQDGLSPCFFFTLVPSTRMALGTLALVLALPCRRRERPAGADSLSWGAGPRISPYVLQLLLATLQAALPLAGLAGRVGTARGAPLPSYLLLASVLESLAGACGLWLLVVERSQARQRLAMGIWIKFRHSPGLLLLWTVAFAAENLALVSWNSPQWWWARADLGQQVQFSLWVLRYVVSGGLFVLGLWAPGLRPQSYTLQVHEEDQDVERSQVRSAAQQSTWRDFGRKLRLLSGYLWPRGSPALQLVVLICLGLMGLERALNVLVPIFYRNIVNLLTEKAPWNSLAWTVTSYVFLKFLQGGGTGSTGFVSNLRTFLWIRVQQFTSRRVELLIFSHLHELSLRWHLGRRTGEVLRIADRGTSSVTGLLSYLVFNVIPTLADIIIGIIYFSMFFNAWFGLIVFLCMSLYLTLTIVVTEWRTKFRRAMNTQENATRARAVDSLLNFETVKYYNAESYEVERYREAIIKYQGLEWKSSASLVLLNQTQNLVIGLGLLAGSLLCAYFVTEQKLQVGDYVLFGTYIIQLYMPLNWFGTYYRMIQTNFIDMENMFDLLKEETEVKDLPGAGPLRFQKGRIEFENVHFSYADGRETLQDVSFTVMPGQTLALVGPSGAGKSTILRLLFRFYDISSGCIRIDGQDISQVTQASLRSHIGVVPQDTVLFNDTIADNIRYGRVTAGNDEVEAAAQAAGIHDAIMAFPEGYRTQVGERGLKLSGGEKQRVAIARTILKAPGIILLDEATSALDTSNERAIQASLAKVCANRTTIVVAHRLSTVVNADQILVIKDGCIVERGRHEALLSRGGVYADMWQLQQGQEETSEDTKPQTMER
MEKK2mut PB1 HTS: MEK5 binding signal on mutant MEKK2 PB1, primary screen, biochemical, multiplex bead flow cytometry, Alexa488-MEK5 | Alexa488-MEK5 binding to MEKK2 mutant | 290,000 tested, 0.35% active | AID 1530, 2009 | percent response, % at 10 µM; in the data active means percent response above about 24%, passing the limit was not always enough
CRFBP-R2 block: antagonists of CRF-BP/CRF-R2 complex, primary screen, cell-based, HEK293, calcium dye fluorescence, uHTS. CRF-induced calcium fluorescence. inhibition, % at 11.8 µM. 350,000 tested, 0.59% active. AID 588475, 2011;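 active means inhibition of the ligand-induced calcium signal above about 50% at the single tested concentration, limit read from the data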
MEKK3 PB1 HTS: modulators of MEKK3-MEK5 PB1 binding, primary screen, biochemical, wildtype MEKK3, multiplex bead flow cytometry, Alexa488-MEK5. Mitogen-activated protein kinase kinase kinase 3 (Homo sapiens), Q99759. binding response (% of control), % at 10 µM. 290,000 tested, 1.4% active. bead-based flow cytometry, Alexa488-MEK5 binding to MEKK3; actives lie on both sides; 0 = blocked by unlabeled MEK5, 100 = vehicle;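 active means binding response more than 3 SD above or below the average of its plate-row segment, actives on both sides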;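 further: Alexa488 bead fluorescence after subtracting the streptavidin-only scavenger bead signal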
CRFR2-BP ag: agonists of CRF-BP/CRF-R2 complex, primary screen, cell-based, HEK293, calcium dye fluorescence, uHTS; CRF-binding protein / CRF receptor 2 complex (human); calcium dye fluorescence (FLIPR); percent of saturating CRF peptide response; activation, % at 13.2 µM; 350,000 tested, 0.46% active; AID 588473, 2011;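 active means activation of at least 50%, plus an integration ratio under a set limit after plate pattern correction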;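 further: plate controls were neutral control wells without compound for no effect and CRF at EC100 for full effect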
MEKK2wt confirm: modulators of MEK5 binding to wildtype MEKK2, confirmation, biochemical, single concentration, multiplex bead flow cytometry. shares compounds with MEKK3 PB1 HTS. Alexa488-MEK5 binding to MEKK2 WT; actives lie on both sides. binding response (% of control), % at 10 µM. 5,900 tested, 2.4% active. AID 1892, 2009; in the data active means binding response below about 16% or above about 210%; inactive means in between
MEKK2mut-MEK5: mutant MEKK2 PB1-MEK5 binding signal retest – biochemical, single concentration, multiplex bead flow cytometry, confirmation; shares compounds with MEKK3 PB1 HTS; Alexa488-MEK5 binding to MEKK2 mutant; percent response, % at 10 µM; 5,900 tested, 2% active; AID 1893, 2009; in the data active means percent response mostly above about 71%, no sharp cut-off; inactive means mostly below about 38%;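 further: higher means compound restores mutant binding toward wildtype level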
MEKK3 confirm: MEKK3 wild-type PB1 binding to MEK5, inhibitors, confirmation, biochemical, bead multiplex flow cytometry, single concentration, wildtype. shares compounds with MEKK3 PB1 HTS. Alexa488-MEK5 binding to MEKK3; stronger effect = lower value. binding response (% of control), % at 10 µM. 5,900 tested, 1.8% active. AID 1894, 2009;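 active means binding response below 72% of control, or above a set upper limit, though filed actives all read lower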;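 further: 100% = DMSO only wells and 0% = binding blocked by excess unlabeled MEK5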
* hit, by the source's call; . = no result shown; [ ] = another dose, or the depositor's remark. Shown are actives, neighbours in structure and some others; about 2.9% of the full set was active somewhere.

SMILES	MEKK2 WT-MEK5	ABCB6 inh MLPCN	MEKK2mut PB1 HTS	CRFBP-R2 block	MEKK3 PB1 HTS	CRFR2-BP ag	MEKK2wt confirm	MEKK2mut-MEK5	MEKK3 confirm
CCCc1cc(=O)[nH]c(SCc2cc(C(=O)OC)c(C)o2)n1	3.0*[inhibitor]	99.0	-16.0	10.3	2.0*[inhibitor]	0.7	99.0	-2.0	101.0
CCCN(CCC)CCNC(=O)c1cc2c(-c3ccc(Cl)cc3)nn(C)c2s1	184.0*	94.0	42.0*	2.4	106.0	-1.8	190.0	92.0*	113.0
CN(Cc1nc2ccccc2c(=O)[nH]1)C(=O)c1ccc(S(=O)(=O)N2CCCC2)cc1	.	96.0	.	4.4	.	-0.2	.	.	.
CCN1CCN(Cc2ccc(NC(=O)c3ccc(C)c(NC(=O)c4cccc5[nH]ccc45)c3)cc2C(F)(F)F)CC1	124.0	100.0	74.0*	-25.7	106.0	-0.6	187.0	55.0	100.0
O=C(CN1CCN(C(=O)c2ccco2)CC1)Nc1ccccc1	95.0	97.0	-5.0	-3.8	91.0	-0.1	.	.	.
Brc1ccc(-c2nnc3ccc(N4CCN(c5ccccc5)CC4)nn23)cc1	-1.0*[inhibitor]	91.0	-21.0	12.4	0.0*[inhibitor]	0.2	98.0	-8.0	101.0
O=C(CN1C(=O)NC(CCc2ccccc2)C1=O)NC1CC1 (stereo not given)	96.0	100.0	-4.0	-2.4	85.0	-1.3	.	.	.
CC1(C)Cc2ccccc2/C(=C/C(=O)N2CCCCCC2)N1	85.0	99.0	-9.0	-4.6	79.0*[inhibitor]	0.5	103.0	3.0	102.0
C=CCOc1ccc(/C=C/C(=O)OCC(=O)N(C)C2CCS(=O)(=O)C2)cc1 (stereo not given)	107.0	92.0	6.0	-3.1	105.0	0.3	.	.	.
COc1ccc(NC(=O)N(C)C[C@@H]2OCc3ccccc3-c3c(n(C)c4ccccc34)C(=O)N([C@H](C)CO)C[C@H]2C)c(OC)c1	.	99.0	.	5.3	.	0.7	.	.	.
CCOc1ccc(C(=O)Nc2ccc3c(c2)OCCO3)cc1	108.0	102.0	13.0	-5.6	109.0	1.1	.	.	.
COc1ccc2c(c1)C(C)(Cc1ccc(C(=O)c3ccccc3)cc1)C(=O)N2 (stereo not given)	.	96.0	.	.	.	.	.	.	.
Cn1cnc(S(=O)(=O)NC2CCN(Cc3ccccc3)CC2)c1	100.0	99.0	2.0	-4.8	100.0	-0.9	.	.	.
CCCOc1ccc(C(=O)CCC(=O)OCC(=O)Nc2ccc(Oc3ccccc3)cc2)cc1	147.0*	.	71.0*	.	110.0	.	112.0	3.0	108.0
CC1=C(C(=O)c2ccccc2)C(c2cccc([N+](=O)[O-])c2)NC(=S)N1 (stereo not given)	96.0	95.0	0.0	4.5	107.0	-2.6	.	.	.
CCn1c(SCC(=O)Nc2ccc(C(=O)OC)cc2)nnc1-c1cccs1	99.0	94.0	-3.0	9.7	101.0	1.0	.	.	.
S=C(Nc1ccc(Cl)cc1)NC1CC2CCC(C1)N2Cc1ccccc1 (stereo not given)	156.0*	99.0	41.0	-40.6	110.0	11.3	142.0	28.0	110.0
